MBD2 DNA inh: MBD2-methylated oligo binding inhibition | Q9UBB5 | TR-FRET, MBD2 binding to methylated oligonucleotide | inhibition, % at 4.4 µM | hit rate 0.31% among 370,000; in the data active means inhibition above about 13%
UHRF1 binding: blocks human UHRF1 binding to methylated DNA; hit rate 0.75% among 370,000; UHRF1 binding to methylated oligo, TR-FRET; inhibition, % at 4.4 µM; AID 687016; in the data active means inhibition above about 21%;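 further: UHRF1 SRA domain binding a hemimethylated CpG hairpin DNA probe; 0% = median of test compound wells and 100% = reference inhibitor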
Target sequence (Q96T88 whole entry, looked up, the tested form may be a part): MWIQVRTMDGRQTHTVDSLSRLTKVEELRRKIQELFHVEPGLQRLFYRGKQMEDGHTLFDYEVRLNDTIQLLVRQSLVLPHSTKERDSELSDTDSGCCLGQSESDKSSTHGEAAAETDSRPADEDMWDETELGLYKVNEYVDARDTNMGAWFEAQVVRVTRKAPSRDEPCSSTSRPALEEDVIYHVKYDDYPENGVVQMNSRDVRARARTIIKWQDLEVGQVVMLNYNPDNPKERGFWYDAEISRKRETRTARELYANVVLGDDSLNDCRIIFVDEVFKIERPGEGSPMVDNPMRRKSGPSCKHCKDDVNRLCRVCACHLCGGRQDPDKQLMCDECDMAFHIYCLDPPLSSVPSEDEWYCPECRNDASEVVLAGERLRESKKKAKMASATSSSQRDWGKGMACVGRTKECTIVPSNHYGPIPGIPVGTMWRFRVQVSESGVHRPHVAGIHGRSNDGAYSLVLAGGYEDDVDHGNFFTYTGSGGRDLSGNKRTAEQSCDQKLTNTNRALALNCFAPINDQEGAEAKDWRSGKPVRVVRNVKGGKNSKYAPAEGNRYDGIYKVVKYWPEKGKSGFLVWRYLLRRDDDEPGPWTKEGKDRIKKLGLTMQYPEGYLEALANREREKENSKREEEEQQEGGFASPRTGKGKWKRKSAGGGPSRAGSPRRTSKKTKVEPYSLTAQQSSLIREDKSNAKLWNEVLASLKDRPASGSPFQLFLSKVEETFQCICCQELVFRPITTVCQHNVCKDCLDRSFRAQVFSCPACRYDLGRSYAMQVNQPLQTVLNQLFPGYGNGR
PRMT1 FP inh: inhibitors of human PRMT1; Q99873; recombinant PRMT1, activity-based probe fluorescence polarization; inhibition, % at 2.79 µM; hit rate 1.3% among 370,000; AID 652257;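 active means inhibition above about 21% made by adding two undisclosed values, limit read from the data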
ABHD5 PLIN5 PPI: inhibitors of human ABHD5-perilipin-5 interaction; Q00G26+Q8WTS1; Split G. princeps luciferase complementation, luminescence, 4 h; inhibition, % at 4 µM; hit rate 0.78% among 360,000; AID 602281;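 active means inhibition above the mean inhibition across every tested compound plus 3 SD, cut at about 22% in these data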;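 further: 0% = DMSO only wells and the 100% control is not disclosed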
rCAG RNA binder: binds r(CAG) RNA repeats; r(CAG) RNA repeat, TO-PRO-1 dye displacement fluorescence; inhibition, % at 3 µM; hit rate 1.3% among 370,000; AID 651821;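 active means inhibition above the plate cutoff, the mean of all test compounds on that plate plus 3 SD, cut at about 35% in these data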;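 further: 0% = DMSO alone and 100% = 100 µM mitoxantrone as full dye displacement; higher means more dye released from RNA so lower well fluorescence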
LEDGF integ inh: blocks HIV-1 LEDGF/p75-dependent DNA integration; TR-FRET IN-LEDGF/p75 DNA integration, Eu/Cy5; inhibition, % at 3.7 µM; hit rate 0.64% among 370,000; AID 743269;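 active means inhibition above the screen-wide mean plus 3 SD, cut at about 13% in these data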;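 further: signal is the Cy5 over europium emission ratio at 671 and 618 nm; 0% = plate median of compound wells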
rCAG bind conf: r(CAG) RNA repeat binding, confirmation; shares compounds with rCAG RNA binder; TO-PRO-1 dye displacement fluorescence; inhibition, % at 3 µM; hit rate 70% among 4,300; AID 652065;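 active means inhibition above a per-plate cutoff, the mean inhibition of sample wells plus 3 SD, cut at about 35% in these data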;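 further: loss of TO-PRO-1 fluorescence as compound displaces dye from 1x1 AA loop RNA; 0% = DMSO only wells and 100% = 100 µM mitoxantrone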
DNA CAG counter: DNA CAG dye complex inhibition counter-screen. shares compounds with rCAG RNA binder. d(CAG) DNA oligo TO-PRO-1 dye displacement, fluorescence. inhibition, % at 3 µM. hit rate 94% among 4,300;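 active means inhibition above its plate's cutoff, the mean test-well inhibition plus 3 SD, cut at about 4.8% in these data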;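 further: 0% = DNA dye mix with DMSO and 100% = 100 µM mitoxantrone; hits displace the dye from DNA and so lower well fluorescence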
dCAG dye DR: disrupts DNA CAG TO-PRO-1 complex in dose response; shares compounds with rCAG RNA binder; DNA CAG/GTC duplex TO-PRO-1 dye displacement fluorescence; IC50, µM; hit rate 20% among 250; in the data active means IC50 below about 10 µM
* = called active by the depositor; i = inactive; · = no result shown. Shown are actives, neighbours in structure and some others; about 4.1% of the full set was active somewhere.

SMILES | MBD2 DNA inh | UHRF1 binding | PRMT1 FP inh | ABHD5 PLIN5 PPI | rCAG RNA binder | LEDGF integ inh | rCAG bind conf | DNA CAG counter | others
CCOC(=O)[C@@]12CCCC=C1N(CCc1ccc(Cl)cc1)C(=O)[C@H]2CC(=O)N1CCOCC1 | 0.0 | -1.1 | -0.5 | · | 4.6 | -1.6 | · | ·
O=S1(=O)CC2c3ccccc3CCN2CN1Cc1ccc(F)cc1 (configuration not stated) | -2.9 | -0.3 | -4.5 | · | 0.0 | 2.5 | · | ·
COc1ccc(C2C(C(=O)Nc3cc(Cl)ccc3F)CCC(=O)N2c2ccc(OC)cc2)cc1 (configuration not stated) | -0.6 | -2.0 | 0.7 | · | 0.4 | 1.2 | · | ·
COc1ccc(-c2cc(C(=O)NN=Cc3ccccc3[N+](=O)[O-])[nH]n2)cc1 | 2.6 | 1.5 | 5.7 | · | 11.9 | -1.7 | · | ·
Cn1c2ccccc2c2cc(/C=N/NC(=O)c3cc(O)cc(O)c3)ccc21 | 6.7 | 4.2 | 1.5 | -11.8 | 43.5* | 3.7 | 33.9 | 18.4*
CCOc1ccc(Oc2ccc(NS(=O)(=O)c3cc(C(=O)O)ccc3Cl)cc2)cc1 | 3.8 | 2.1 | -1.2 | 0.7 | 38.3* | 3.6 | 38.7* | 10.9*
O=S(=O)(Nc1ncnc2sc3c(c12)CCC3)c1ccc2ccccc2c1 | -3.6 | -1.0 | 1.1 | 4.5 | 68.8* | -1.0 | 56.4* | 21.1*
CC(C)C[C@H]1COc2cc(N3CCOCC3)ccc2S(=O)(=O)N1 | 0.9 | 10.8 | -5.6 | · | 5.1 | -0.8 | · | ·
COC(=O)Cc1nnn2c1[C@@H](C)[C@@H](c1ccccc1Br)OC[C@@H]2c1ccccc1 | 0.0 | -1.2 | 3.2 | · | 1.2 | -3.4 | · | ·
COCCNC(=O)C1(C)CCCN(C(=O)c2ccc(C(F)(F)F)cc2)C1 (configuration not stated) | -2.3 | -1.7 | -0.1 | -1.1 | -0.2 | -2.0 | · | ·
COc1ccc(OC)c(NC(=O)Nc2nc(C(N)CCc3ccccc3)cs2)c1 (configuration not stated) | 4.8 | 2.2 | 1.9 | 6.1 | 17.0 | 0.7 | · | ·
O=C1CS/C(=C\[N+](=O)[O-])N1c1ccc(OC(F)(F)F)cc1 | 1.9 | -6.7 | -0.2 | 2.0 | 48.9* | 1.6 | 4.6 | 1.7
COc1cc2ccccc2cc1C(=O)NC(=S)Nc1cccc(C(=O)O)c1 | -4.2 | 4.1 | -0.3 | 0.4 | 38.6* | -4.4 | 69.3* | 34.1*
Cc1ccc(S(=O)(=O)N(C)[C@H]2C[C@H]3c4[nH]c5c(-c6ccccc6)cccc5c4CCN3C(=O)[C@H]2[C@H](C)O)cc1 | -2.2 | -0.2 | 0.7 | · | 10.7 | -2.7 | · | ·
O=C(O)C1=CCC(c2ccc(Cl)c(Cl)c2)N(S(=O)(=O)c2ccc(F)cc2)C1c1cccc(F)c1 (configuration not stated) | 2.9 | 3.7 | -1.9 | -0.3 | 71.6* | 8.9 | 67.6* | 26.2*
COc1ccccc1NS(=O)(=O)c1ccc(C)c(C(=O)Nc2ccc(S(=O)(=O)Nc3onc(C)c3C)cc2)c1 | 1.9 | -1.9 | -2.5 | -8.4 | 62.7* | -0.4 | 56.9* | 22.3*
CCOP(=O)(OCC)c1ccc2c(c1)C(=O)c1ccccc1-2 | -5.0 | -0.3 | 1.1 | · | · | -2.5 | · | ·
Cn1c(=O)c(C#N)c(-c2ccc(F)cc2)c2cc(C(=O)c3cc(Cl)cc(Cl)c3O)cnc21 | -1.9 | -3.2 | -0.1 | -12.4 | 74.7* | 1.9 | 82.9* | 41.3*
O=C(O)c1ccc(-n2c(=O)c3ccccc3c3ccccc3c2=O)cc1 | 0.2 | 1.1 | 2.0 | 2.5 | 2.1 | -3.3 | · | ·
COc1ccccc1-n1c(SCC(N)=O)nnc1-c1ccc(S(=O)(=O)N2CCCCC2)cc1 | 2.3 | 3.4 | 5.3 | -3.0 | -2.0 | 0.4 | · | ·
S=c1[nH]nc(COc2ccccc2)n1/N=C/c1ccccc1Br | 2.1 | -0.7 | 8.9 | 6.9 | 38.4* | -1.4 | 38.2* | 8.4*
COC(=O)[C@H]1C[C@@]2(Oc3ccc(Br)cc3)c3ccccc3N(C(=O)OC(C)(C)C)[C@H]2N1C(=O)OC(C)(C)C | -2.6 | -3.0 | 2.9 | · | 1.2 | 3.4 | · | ·
COc1cc2c(C(=O)O)c(C)n(-c3ccccc3)c2c2ccccc12 | 0.1 | -0.5 | 0.0 | -12.2 | 36.5* | -0.9 | 22.2 | 6.1*
NC(COCc1ccccc1)c1csc(NC(=O)Nc2cccc(Cl)c2)n1 (configuration not stated) | 2.1 | -1.0 | -1.8 | -3.7 | 47.9* | 8.6 | 24.0 | 5.5*
Cc1cc(-c2nc3cccnc3s2)ccc1NS(=O)(=O)c1cccs1 | -1.8 | -4.8 | -0.6 | -0.6 | 49.8* | -0.2 | 37.1* | 11.3*
SMILES | MBD2 DNA inh | UHRF1 binding | PRMT1 FP inh | ABHD5 PLIN5 PPI | rCAG RNA binder | LEDGF integ inh | rCAG bind conf | DNA CAG counter | others
CCOC(=O)C(C)/C(C)=N/NC(=O)c1cc2ccccc2cc1O (configuration not stated) | -6.8 | 0.1 | -1.4 | 0.3 | 43.7* | 1.6 | 12.6 | 6.7*
CN(Cc1ccccc1)S(=O)(=O)c1nnc(NC(=O)c2ccc(F)cc2)s1 | 0.3 | -0.9 | -0.1 | -5.0 | 4.2 | 1.4 | · | ·
O=C(c1ccc(F)cc1Cl)N1CCCC(c2nc(-c3cccs3)no2)C1 (configuration not stated) | -2.0 | 0.0 | 0.7 | · | 2.6 | -0.7 | · | ·
CCOc1ccccc1-n1c(SCC(=O)Nc2ccccc2C(=O)O)nc2ccccc2c1=O | 4.0 | 17.1 | -1.7 | 4.8 | 35.5* | 1.6 | 30.2 | 7.8*
CCOc1cc(/C=C/c2ccc3cccc([N+](=O)[O-])c3n2)cc(Cl)c1O | -1.7 | 0.3 | -3.8 | 3.2 | 41.3* | 2.2 | 33.2 | 13.4*
CC(C)C[C@H](NS(=O)(=O)c1ccc(F)cc1F)C(=O)N1CCC[C@H]1C(=O)NCc1ccccc1 | 1.1 | 1.7 | 5.6 | · | -0.2 | -2.3 | · | ·
CC(=O)Nc1cc2nc3ccccc3oc-2cc1=O | -2.3 | -1.3 | 4.0 | · | -0.1 | -4.7 | · | ·
O=C(Nc1sc2c(c1C(=O)O)CCCCC2)c1ccccc1F | 1.5 | 5.3 | 3.5 | 3.5 | 35.5* | 3.2 | 19.5 | 4.3
Cc1cccc(/C=C/C(=O)c2cc(Br)ccc(=O)c2O)c1 | 4.3 | 3.6 | 36.7* | 22.7* | 45.0* | 12.6 | 55.5* | 24.1*
CC(C)(C)c1ccc(CC(=O)N2CCC2(C)C(=O)NS(=O)(=O)c2ccccc2Cl)cc1 (configuration not stated) | 1.7 | 2.2 | 8.2 | 3.0 | 40.6* | -2.5 | 34.2 | 8.3*
O=C(O)CCCC[n+]1ccccc1 | -0.7 | 1.4 | 5.3 | · | 1.3 | -0.5 | · | ·
CCOC(=O)c1c(NC(=O)C2C3C=CC(C3)C2(C)C(=O)O)sc2c1CCCC2 (configuration not stated) | 4.1 | 1.5 | -0.5 | -3.5 | 43.3* | 3.1 | 46.2* | 15.1*
CC(/C=C/c1ccco1)=N\NC(=O)c1cccnc1 | -4.8 | -1.1 | 7.3 | 12.4 | 10.8 | 11.4 | · | ·

Assay outcomes deposited in PubChem by The Scripps Research Institute Molecular Screening Center.
